# Laboratory results taken from PubChem BioAssay.
# Active and inactive are the calls of the source.
# Assays:
# [1] = binders of probe aFSTL3 on microarray, primary screen, stem cell growth factor project, biochemical, small-molecule microarray, fluorescence 635/667 (AID 1064); details: higher = more signal;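 also: measures binding of the biotinylated anti-FSTL3 antibody to printed compounds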
# [2] = binders from COS7 lysate, DM2A8 probe, primary screen, torsin A project, cell lysate, small-molecule microarray, fluorescence 635/667 (AID 1065); details: higher = more signal, COS7 lysate expressing mutant human TOR1A
# [3] = binders of probe aFGF2 on microarray, primary screen, stem cell growth factor project, biochemical, small-molecule microarray, fluorescence 635/667 (AID 1067); details: higher = more signal;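 also: measures binding of biotinylated aFGF2 protein to printed compounds on slides; z-score merges feature fluorescence and signal-to-noise across triplicate slides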
# [4] = binders of probe aFGF10 on microarray, primary screen, stem cell growth factor project, biochemical, small-molecule microarray, fluorescence 635/667 (AID 1071); details: higher = more signal;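 also: score merges 667 nm spot intensity and signal to noise from triplicate slides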
# [5] = molecular target: Neurogenic locus notch homolog protein 2 (Homo sapiens) (UniProt Q04721); test: Notch2 binders on small-molecule microarrays, primary screen, biochemical, small-molecule microarray, 635 nm fluorescence, stem cell growth factors (AID 1073); details: Notch2 binding, higher = more signal
# [6] = molecular target: Pro-neuregulin-1, membrane-bound isoform (Homo sapiens) (UniProt Q02297); test: NRG1 binders on small-molecule microarrays, primary screen, psychiatric disease protein project, biochemical, small-molecule microarray, fluorescence 635/667 (AID 1075); details: NRG1 binding, 635 nm fluorescence, higher = more signal;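 also: score combines 667 nm spot fluorescence with signal to noise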
# [7] = test system: Neuregulin-1 EGF-like domain; test: binders of neuregulin-1 EGF-like domain, primary screen, biochemical, small-molecule microarray, 635 nm fluorescence (AID 1081); details: small-molecule microarray binding, higher = more signal;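 also: binding of the protein to compounds printed on small-molecule microarray slides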
# [8] = FRG1 promoter luciferase signal modulators, primary screen, FRG1 inhibition for FSHD, cell-based, C2C12 myotubes, firefly/Renilla luciferase, luminescence (AID 1084); details: higher = more signal, called active from +8 up or from −8 down
# [9] = binders of probe aFST on microarray, primary screen, stem cell growth factor project, biochemical, small-molecule microarray, fluorescence 635/667 (AID 1086); details: higher = more signal;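 also: score merges 667 nm fluorescence with signal-to-noise of each printed compound spot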
# [10] = binders of probe aHhip on microarray, primary screen, stem cell growth factor project, biochemical, small-molecule microarray, fluorescence 635/667 (AID 1087); details: higher = more signal;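 also: score merges spot fluorescence at 667nm with spot signal to noise ratio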
# Sequence of Neurogenic locus notch homolog protein 2 (Homo sapiens) (Q04721 whole entry, looked up, canonical isoform): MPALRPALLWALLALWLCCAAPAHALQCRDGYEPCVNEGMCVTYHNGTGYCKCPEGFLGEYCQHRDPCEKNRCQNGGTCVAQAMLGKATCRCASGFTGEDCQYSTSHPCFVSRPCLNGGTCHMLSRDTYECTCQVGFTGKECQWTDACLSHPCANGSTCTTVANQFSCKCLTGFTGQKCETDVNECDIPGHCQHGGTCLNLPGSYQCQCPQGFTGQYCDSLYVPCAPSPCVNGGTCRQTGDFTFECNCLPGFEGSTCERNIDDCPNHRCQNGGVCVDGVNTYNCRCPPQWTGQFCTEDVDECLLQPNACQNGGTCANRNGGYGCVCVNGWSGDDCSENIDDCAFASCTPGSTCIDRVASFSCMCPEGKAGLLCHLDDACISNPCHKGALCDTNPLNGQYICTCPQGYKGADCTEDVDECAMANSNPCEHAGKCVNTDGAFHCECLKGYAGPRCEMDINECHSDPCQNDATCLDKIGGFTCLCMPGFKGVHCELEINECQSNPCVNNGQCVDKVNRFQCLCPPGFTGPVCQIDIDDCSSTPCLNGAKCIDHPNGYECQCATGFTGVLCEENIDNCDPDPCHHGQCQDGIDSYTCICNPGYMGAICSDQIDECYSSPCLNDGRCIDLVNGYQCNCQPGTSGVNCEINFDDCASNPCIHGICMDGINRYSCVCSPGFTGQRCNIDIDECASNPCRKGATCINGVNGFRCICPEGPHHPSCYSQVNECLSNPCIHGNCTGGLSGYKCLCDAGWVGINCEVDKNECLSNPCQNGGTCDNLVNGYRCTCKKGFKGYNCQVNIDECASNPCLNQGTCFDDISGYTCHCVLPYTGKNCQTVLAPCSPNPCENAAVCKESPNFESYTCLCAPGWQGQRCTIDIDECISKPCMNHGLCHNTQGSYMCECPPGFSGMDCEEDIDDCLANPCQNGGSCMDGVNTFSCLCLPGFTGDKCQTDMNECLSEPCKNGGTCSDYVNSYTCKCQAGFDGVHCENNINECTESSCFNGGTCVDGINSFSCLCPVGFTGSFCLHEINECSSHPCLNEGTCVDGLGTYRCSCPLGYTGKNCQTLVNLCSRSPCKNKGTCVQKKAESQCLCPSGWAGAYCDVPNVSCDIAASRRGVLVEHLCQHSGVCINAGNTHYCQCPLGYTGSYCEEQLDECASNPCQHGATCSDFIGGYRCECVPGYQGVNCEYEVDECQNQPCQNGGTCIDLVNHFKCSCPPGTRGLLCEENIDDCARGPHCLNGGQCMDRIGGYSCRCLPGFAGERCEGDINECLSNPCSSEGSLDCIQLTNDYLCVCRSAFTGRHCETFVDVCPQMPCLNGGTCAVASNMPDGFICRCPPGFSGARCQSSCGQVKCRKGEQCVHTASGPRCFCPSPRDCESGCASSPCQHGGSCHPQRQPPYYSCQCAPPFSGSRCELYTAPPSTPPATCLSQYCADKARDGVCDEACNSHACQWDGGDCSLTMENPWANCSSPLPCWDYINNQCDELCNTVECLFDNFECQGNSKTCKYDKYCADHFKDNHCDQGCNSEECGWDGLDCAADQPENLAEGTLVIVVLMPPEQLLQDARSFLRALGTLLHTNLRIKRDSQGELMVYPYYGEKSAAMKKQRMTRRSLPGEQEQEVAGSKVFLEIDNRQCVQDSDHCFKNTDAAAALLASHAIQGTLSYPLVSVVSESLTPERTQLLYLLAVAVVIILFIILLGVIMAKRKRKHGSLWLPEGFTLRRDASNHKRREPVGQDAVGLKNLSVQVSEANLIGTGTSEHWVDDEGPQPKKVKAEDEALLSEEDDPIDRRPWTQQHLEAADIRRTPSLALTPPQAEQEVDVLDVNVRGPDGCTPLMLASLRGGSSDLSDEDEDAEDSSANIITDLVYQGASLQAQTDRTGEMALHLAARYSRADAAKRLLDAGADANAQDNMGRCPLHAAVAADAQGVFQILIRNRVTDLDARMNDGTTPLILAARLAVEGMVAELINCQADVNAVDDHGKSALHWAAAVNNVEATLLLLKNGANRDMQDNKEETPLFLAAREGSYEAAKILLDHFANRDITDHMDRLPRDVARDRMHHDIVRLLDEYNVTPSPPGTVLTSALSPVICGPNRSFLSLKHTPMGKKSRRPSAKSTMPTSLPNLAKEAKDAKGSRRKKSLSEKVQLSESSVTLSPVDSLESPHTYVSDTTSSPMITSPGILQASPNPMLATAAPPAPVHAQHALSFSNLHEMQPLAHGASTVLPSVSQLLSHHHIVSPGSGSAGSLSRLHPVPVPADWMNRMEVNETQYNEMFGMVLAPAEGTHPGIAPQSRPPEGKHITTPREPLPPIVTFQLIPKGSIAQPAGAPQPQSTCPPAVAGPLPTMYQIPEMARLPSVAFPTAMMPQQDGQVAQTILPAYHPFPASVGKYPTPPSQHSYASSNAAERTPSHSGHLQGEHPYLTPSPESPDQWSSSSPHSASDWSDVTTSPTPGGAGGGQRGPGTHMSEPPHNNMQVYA
# Sequence of Pro-neuregulin-1, membrane-bound isoform (Homo sapiens) (Q02297 whole entry, looked up, the tested form may be a part, canonical isoform): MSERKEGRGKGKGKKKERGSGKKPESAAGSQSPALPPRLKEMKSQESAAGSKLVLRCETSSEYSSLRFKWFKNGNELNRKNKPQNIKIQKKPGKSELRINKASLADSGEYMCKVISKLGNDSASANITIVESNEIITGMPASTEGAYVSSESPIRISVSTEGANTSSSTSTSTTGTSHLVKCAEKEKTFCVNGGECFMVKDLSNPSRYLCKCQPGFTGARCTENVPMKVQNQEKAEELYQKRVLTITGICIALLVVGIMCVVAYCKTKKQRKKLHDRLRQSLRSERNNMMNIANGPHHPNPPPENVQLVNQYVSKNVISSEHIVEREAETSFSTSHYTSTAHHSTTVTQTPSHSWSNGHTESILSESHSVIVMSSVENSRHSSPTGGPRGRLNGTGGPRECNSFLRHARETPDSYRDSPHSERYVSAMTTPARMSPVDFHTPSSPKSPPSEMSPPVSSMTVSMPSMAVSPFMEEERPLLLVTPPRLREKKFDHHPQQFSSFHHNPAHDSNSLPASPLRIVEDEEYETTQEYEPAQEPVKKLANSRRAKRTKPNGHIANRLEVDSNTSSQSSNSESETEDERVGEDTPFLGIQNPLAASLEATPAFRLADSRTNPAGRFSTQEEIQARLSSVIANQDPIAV
SMILES,composite z-score [1],composite z-score [2],composite z-score [3],composite z-score [4],composite z-score [5],composite z-score [6],composite z-score [7],z-score [8],composite z-score [9],composite z-score [10]
Cc1ccc(S[C@]2(C(=O)O)CC(=O)N(Cc3ccccc3C(F)(F)F)[C@@H]2c2ccc(CO)cc2I)cc1,-0.0699,0.979,-0.1,-0.0146,-1.23,0.695,0.559,0.371 (inactive),-0.387,-0.334
O[C@@H](Cc1ccccc1)[C@@H](/C=C/C1CC1)NCc1cccc(Cl)c1,1.53,0.0563,-0.224,-0.813,-1.43,-0.146,-0.344,-0.715 (inactive),-0.699,-0.0994
[N-]=[N+]=Nc1ccccc1C[C@@]1(C(=O)N2CCCCC2)N=C(c2ccc(OCCCO)cc2)O[C@@H]1c1ccccc1,0.155,1.1,0.0137,0.763,1.47,1.74,1.11,-4.6 (inactive),0.884,0.0873
O=C1OCCC=C[C@H]2OC34C=CCN(c5ccc(Cl)cc5)C(=O)[C@H]3N(CCCO)C(=O)[C@@H]4C12 (stereo not given in full),0.189,-0.771,-0.104,-0.144,-0.678,-0.602,-0.366,0.923 (inactive),-0.155,-0.236
COc1cc2c(cc1OC)CN(C(=O)[C@H]1[C@@H]3C(=O)O[C@@H](c4ccccc4)[C@@H](c4ccccc4)N3[C@@H](c3ccccc3OCCO)[C@]13C(=O)Nc1ccc(C#CCCO)cc13)CC2,-0.39,0.282,0.0094,0.339,0.775,1.27,1.07,-2.07 (inactive),0.369,-0.0994
COCC(=C=CC[C@@H](O)c1ccc(OCCO)cc1)C[C@@H](O)c1ccccn1,-0.212,-0.116,-0.0633,0.923,0.687,1,1.24,1.33 (inactive),0.423,-0.236
C=CC[C@]1(C(=O)NCc2ccccc2)N=C(c2ccc(OCCCO)cc2)O[C@H]1c1ccccc1CN=[N+]=[N-],0.0143,0.234,0.053,0.505,1.54,1.05,1.11,-2.43 (inactive),1.02,0.0854
CCCC[C@H]1C[C@@H]1[C@@H]1N(P(=O)(c2ccccc2)c2ccccc2)C[C@@](O)(c2ccccc2)CC12CC2,0.666,-0.152,0.183,-0.102,1.45,0.862,0.541,1.11 (inactive),1.39,0.893
CCCC1(C(=O)OC)C=C2C(=C(c3ccccc3)C(=O)C2C)CN1 (stereo not given),1.43,-0.289,-0.0869,-0.121,0.725,0.768,0.861,2.51 (inactive),0.387,0.154
NC(=O)[C@@H]1[C@H]2C(=O)O[C@H](c3ccccc3)[C@H](c3ccccc3)N2[C@H](c2ccc(O)cc2)[C@@]12C(=O)Nc1ccc(C#CC3=CCCCC3)cc12,-0.542,0.103,-0.222,0.604,-0.173,1.68,1.15,0.009 (inactive),-0.21,-0.357
COC(=O)[C@@]1(Cc2ccccc2)[C@H]2c3cc(C(=O)N4CCCC4)n(Cc4c(CO)[nH]cc(C)c4=O)c3C[C@H]2CN1C(=O)c1ccccc1,1.13,-0.0496,0.2,0.647,1.63,1.96,1.17,1.39 (inactive),0.915,-0.121
CS(=O)(=O)CCOC(=O)C1=CC(CCCO)=CC(C2CC2)N(Cc2cc3c(cc2Br)OCO3)C=C1C(=O)OCCS(C)(=O)=O (stereo not given),-0.0672,0.702,-0.0752,0.142,0.6,1.88,1.2,-0.517 (inactive),0.114,-0.0754
O=C(O)[C@@]1(CCS(=O)(=O)c2ccccc2)N=C(c2ccc(OCCCO)cc2)O[C@H]1c1ccccc1,0.132,-0.0272,0.0654,-0.029,0.604,1.62,1.06,2.18 (inactive),0.38,-0.0994
NC(=O)[C@@]1(Cc2ccccc2)N=C(c2ccc(OCCCO)cc2)O[C@H]1c1ccccc1,0.264,-0.154,-0.0891,0.501,1.08,1.45,0.994,-2.16 (inactive),0.182,-0.189
[N-]=[N+]=Nc1ccccc1C[C@]1(C(=O)NCc2ccccc2)N=C(c2ccc(OCCCO)cc2)O[C@H]1c1ccccc1N=[N+]=[N-],-0.0447,0.288,0.189,0.218,1.49,1.6,1.06,-0.899 (inactive),0.726,-0.0672
O=C(O)C1N=C(c2ccc(OCCCO)cc2)N(c2ccccc2)O1 (stereo not given),0.158,0.0642,-0.0474,0.499,0.778,-0.145,0.527,2.09 (inactive),-0.288,-0.136
NC(=O)[C@@H]1[C@H]2C(=O)O[C@H](c3ccccc3)[C@H](c3ccccc3)N2[C@H](c2ccc(OCCO)cc2)[C@@]12C(=O)Nc1ccc(C#CC3=CCCCC3)cc12,-0.342,0.18,-0.125,1.18,1.23,1.11,1.16,1.15 (inactive),0.447,-0.227

SMILES,composite z-score [1],composite z-score [2],composite z-score [3],composite z-score [4],composite z-score [5],composite z-score [6],composite z-score [7],z-score [8],composite z-score [9],composite z-score [10]
CC(C)[Si](C#C[Si](C(C)C)(C(C)C)C(C)C)(O[C@H](C)c1cn(Cc2ccccc2)nn1)C(C)C,-0.169,0.209,-0.106,0.422,0.795,0.566,0.938,-1.66 (inactive),0.372,-0.337
[N-]=[N+]=Nc1ccccc1[C@H]1OC(c2ccc(OCCCO)cc2)=N[C@@]1(Cc1ccccc1)C(=O)N1CCOCC1,0.875,0.992,0.184,0.698,1.57,1.84,1.22,-1.6 (inactive),1.52,0.0873
O=C(CS)NCCCCCNC(=O)[C@H]1C[C@H]2C(=O)NCC(=O)N2[C@H]1c1cccc(OCCO)c1,0.656,-0.498,-0.0579,-0.461,-1.2,1.33,0.375,3.3 (inactive),-0.793,-0.176
CCC(CC)C(O)C1C=CC2C(=O)N(c3ccccc3)C(=O)C2N1Nc1ccccc1 (stereo not given),0.525,0.814,0.21,0.974,1.62,1.94,1.27,-1.31 (inactive),1.42,-0.216
CCCCN1CC=CC23O[C@@H]4/C=C\CCCOC(=O)C4[C@H]2C(=O)N(CCCCCO)[C@@H]3C1=O (stereo not given in full),0.485,-0.465,-0.0985,-0.0739,-0.901,-1.18,1.26,0.368 (inactive),-0.804,-0.249
CC(C)OC(=O)C=C1C[C@@H](c2cccc(Cl)c2)O[C@@H](c2cccc(Cl)c2)O1,0.614,0.31,0.0442,0.771,0.028,0.903,0.891,-0.582 (inactive),0.186,-0.189
CCOC(=O)C1=CCC(c2ccc(F)cc2)N(S(=O)(=O)c2ccc(C)cc2)C1 (stereo not given),0.605,0.816,0.0198,-0.105,0.552,0.199,0.116,-2.7 (inactive),0.135,-0.226
CCCCC(O)C1C=CC2C(=O)N(C)C(=O)C2N1N1CCCCC1 (stereo not given),0.515,0.314,0.0311,0.591,1.56,1.12,1.42,0.733 (inactive),1.3,-0.0618
COc1ccc([Si](C)(C)[C@H]2[C@H](CC(=O)N3CCC[C@H]3CO)O[C@@]3(C(=O)N(Cc4cccc(N5CCOC5=O)c4)c4ccccc43)[C@@H]2C)cc1,-0.308,0.358,-0.042,0.141,0.143,0.662,0.876,-3.92 (inactive),0.548,-0.169
CCCC=C(CCC)[C@@H](NS(=O)(=O)c1ccc(Cl)cc1)c1ccc(C(=O)OC)cc1,-0.172,-0.114,-0.0841,0.484,0.41,-0.194,0.866,2.58 (inactive),0.0699,-0.236
CC(c1ccccc1)C(O)C1C=CC2C(=O)N(C)C(=O)C2N1NC(=O)OC(C)(C)C (stereo not given),0.301,0.518,0.225,0.626,1.21,1.91,1.17,1.89 (inactive),1.14,-0.0645
CC(=O)n1cc(C(O)C2C=CC3C(=O)NC(=O)C3N2Nc2ccccn2)c2ccccc21 (stereo not given),0.125,0.0908,-0.0583,0.122,0.887,0.298,1.27,1.15 (inactive),0.221,-0.179
CC(C)(C)OC(=O)CC[C@]1(C(N)=O)N=C(c2ccc(OCCCO)cc2)O[C@H]1c1ccccc1,1.05,1.16,0.0466,0.27,1.53,2.53,1.07,-0.578 (inactive),0.994,0.294
CO[C@H]1O[C@H](CO)[C@@H](OC(=O)Nc2ccc(Br)cc2)[C@@H]2OC(=O)[C@H](Cc3cccc(Br)c3)C/C=C/C[C@@H](Cc3cccc(Br)c3)C(=O)O[C@@H]12,-0.0675,-0.0034,-0.135,0.0489,0.0333,0.72,1.05,1.3 (inactive),0.388,0.315
NCCCCCNC(=O)[C@H]1C[C@H]2C(=O)N3CCC[C@H]3C(=O)N2[C@H]1c1ccc(O)cc1,1.39,1.06,0.197,0.457,0.698,1.62,1.23,0.0225 (inactive),1.52,0.399
COC(=O)[C@@]1(Cc2ccccc2)[C@H]2c3cc(C(=O)N(C)C)n(Cc4ccc(OC)c(OC)c4)c3C[C@H]2CN1C(=O)c1ccccc1,0.396,0.517,0.487,1.23,1.83,1.62,1.34,0.115 (inactive),1.28,0.66
